Screening results as filed in PubChem.
Vc quorum ag: inducers of Vibrio cholerae quorum light production without autoinducers. activation, % at 18.7 µM. 350,000 compounds, 0.16% hits. V. cholerae BH1578 lux reporter, luminescence, 6 h; in the data active = activation mostly above about 9.7%, no sharp cut-off
PriA SSB inh: blocks PriA binding to SSB C-terminal tail; AlphaScreen SSBct-PriA binding, biotinylated peptide; inhibition, % at 33 µM; 430,000 compounds, 0.6% hits; in the data active = inhibition mostly above about 37%, no sharp cut-off; inactive = mostly below about 20%
MazF activator: increases E. coli MazEF RNase cleavage of RNA. P0AE70. FAM/BHQ RNA-DNA oligo cleavage fluorescence, 5 h. activation, % at 20 µM. 350,000 compounds, 0.32% hits; in the data active = activation above about 50%
Target sequence (P0AE70 whole entry, looked up): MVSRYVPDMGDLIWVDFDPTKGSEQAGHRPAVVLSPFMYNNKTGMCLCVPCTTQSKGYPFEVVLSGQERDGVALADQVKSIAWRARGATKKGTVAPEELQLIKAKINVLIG
Mtb hypoxia inh: inhibitors of hypoxia-regulated fluorescent reporter in Mycobacterium tuberculosis | 300,000 compounds, 0.1% hits | fluorescence inhibition, % (no concentration beside the values) | M. tuberculosis hypoxia-regulated fluorescent reporter, fluorescence | AID 1159583; in the data active = fluorescence inhibition mostly above about 23%, no sharp cut-off; inactive = mostly below about 17%
Large screens that a line does not name were inactive; ! = repeats disagree. In the library only some 0.94% were active in any assay of this set; here they are far more common.

O=C1/C(=C/c2cccc(F)c2)Oc2c1ccc1c2CN(Cc2ccccn2)CO1	PriA SSB inh 97 (no result: Vc quorum ag, MazF activator, Mtb hypoxia inh)
O=C(COC(=O)Cc1ccc(Cl)cc1)NCc1ccc(Cl)cc1	none (no result: PriA SSB inh, Mtb hypoxia inh)
O=C(CSc1cccc2cccnc12)NCCc1ccc(Cl)cc1	PriA SSB inh 77 (no result: Vc quorum ag, MazF activator, Mtb hypoxia inh)
O=C(CCCCCn1nnc2ccccc2c1=O)Nc1ccc2c(c1)OCCO2	none (no result: Vc quorum ag, MazF activator, Mtb hypoxia inh)
Cc1ccc(/C=C2/NC(=O)N(Cc3ccccc3F)C2=O)s1	MazF activator 86 (no result: Vc quorum ag)
CCOC(CNC(=O)c1c(O)nc2sccn2c1=O)OCC	none (no result: Vc quorum ag, MazF activator, Mtb hypoxia inh)
Fc1ccc(-c2nc(N3CCCCCC3)c3ccccc3n2)cc1	none (no result: Vc quorum ag, MazF activator, Mtb hypoxia inh)
CCCCN1C(=O)/C(=C/C=C2/CC(C)(C)CN2C)SC1=S	MazF activator 118
Cc1ccc2sc(N(CCCN(C)C)C(=O)c3ccc(S(=O)(=O)N(C)C4CCCCC4)cc3)nc2c1C	PriA SSB inh 40!
O=C(O)CC(CC(=O)N(Cc1ccsc1)Cc1ccco1)c1cccs1 (stereo not drawn)	none (no result: Vc quorum ag, MazF activator, Mtb hypoxia inh)
O=C1/C(=C/c2ccco2)Oc2c1ccc1c2CN(Cc2ccccn2)CO1	PriA SSB inh 97 (no result: Vc quorum ag, MazF activator, Mtb hypoxia inh)
CC(C)N(C(=O)Cn1nc(-c2cccs2)c2sc(N3CCOCC3)nc2c1=O)c1ccccc1	none (no result: Vc quorum ag, MazF activator, Mtb hypoxia inh)
O=C(NCCc1c[nH]c2ccccc12)C(=O)Nc1ccc(OC(F)(F)F)cc1	none (no result: Vc quorum ag, MazF activator, Mtb hypoxia inh)
O=C(CCS(=O)(=O)c1ccc(F)cc1)Nc1nnc(-c2ccc3c(c2)OCO3)o1	none (no result: Vc quorum ag, MazF activator, Mtb hypoxia inh)
O=[N+]([O-])c1ccc(C[n+]2cccc3ccccc32)cc1	none
Cc1cc(C)n2nc(C(=O)N3CCC[C@H](Oc4nccnc4C#N)C3)nc2n1	none (no result: Vc quorum ag, MazF activator, Mtb hypoxia inh)
Cc1cccc2sc(N(CCCN(C)C)C(=O)c3nc4ccccc4s3)nc12	PriA SSB inh 51
Clc1ccc2nc(N3N=C(c4ccc(Br)cc4)CC3c3ccccc3Cl)nc(-c3ccccc3)c2c1 (stereo not drawn)	none (no result: Vc quorum ag, MazF activator, Mtb hypoxia inh)
Cc1ccc(C(=O)NCCn2cc(SC(=N)N)c3ccccc32)cc1	PriA SSB inh 39 (no result: Vc quorum ag, MazF activator, Mtb hypoxia inh)
Cc1ccccc1N=C1NN=C(c2ccccc2F)CS1	PriA SSB inh 39
Cc1ccc(/C=C2\Oc3cc(OC(=O)N4CCOCC4)ccc3C2=O)cc1	none
O=C(NCCCn1ccnc1)C(=O)NCc1ccc(Cl)cc1	none (no result: Mtb hypoxia inh)
Nc1nc2ccc(C(=O)NCCO)cc2s1	PriA SSB inh 81 (no result: Vc quorum ag, MazF activator, Mtb hypoxia inh)
CCN(CC)CCN(C(=O)c1ccc(S(=O)(=O)N(C)C2CCCCC2)cc1)c1nc2c(C)cccc2s1	none
CCOc1cc(/C=C2/SC(=S)N(CC3CCCO3)C2=O)ccc1O (stereo not drawn)	MazF activator active
O=C(NCCCn1ccnc1)Nc1cccc(Cl)c1	PriA SSB inh 74
O=C(CCN1C(=O)C2C3C=CC(C3)C2C1=O)NC1CCCc2ccccc21 (stereo not drawn)	Vc quorum ag 66 (no result: Mtb hypoxia inh)
COc1ccc(C=NNc2cc(C)nc3ccc(OC)cc23)c(OC)c1	PriA SSB inh 41 (not shown: Vc quorum ag, MazF activator, Mtb hypoxia inh)
CCCCCCCSc1cc(OC)c(CCN(C)C)cc1OC	PriA SSB inh 49 (no result: Mtb hypoxia inh)
COc1ccc(NC(=O)c2ccc(-c3ccc(-c4noc(C)n4)cc3C)cc2)cc1N1CCN(C)CC1	PriA SSB inh 39
COc1ccc(CCNC(=O)N(CCc2cccs2)Cc2cccnc2)cc1	none (no result: Vc quorum ag, MazF activator, Mtb hypoxia inh)
CC(=NNC(=S)N(Cc1ccccn1)Cc1ccccn1)c1cnccn1	PriA SSB inh 94 (no result: Mtb hypoxia inh)
N#C/C(=C\c1cn(CCOc2ccccc2)c2ccccc12)C(=O)NCc1cccs1	MazF activator 59
COc1ccc(OCCn2cc(/C=C(\C#N)C(=O)NCc3ccco3)c3ccccc32)cc1	none
O=C1/C(=C/c2cccc(O)c2)SC(=S)N1CC1CCCO1 (stereo not drawn)	none
CC(C)(C)C(=O)Nc1ccccc1C(=O)NCCCn1ccnc1	PriA SSB inh 51
O=S(=O)(c1ccc(OC(F)(F)F)cc1)N1CCC(CSc2ccccn2)CC1	none (no result: Vc quorum ag, MazF activator, Mtb hypoxia inh)
NC(=O)CSc1cccc2cccnc12	PriA SSB inh 64 (no result: Vc quorum ag, MazF activator, Mtb hypoxia inh)
COC(=O)c1ccccc1C(=O)N1CCCC[C@H](c2ccc(OC)cc2)C1	none (no result: Vc quorum ag, MazF activator, Mtb hypoxia inh)
O=C(Nc1ccc(Nc2ccc(-n3cccn3)nn2)cc1)c1ccccc1C(F)(F)F	none (no result: Vc quorum ag, MazF activator, Mtb hypoxia inh)
O=c1c(O)cccc2cc(O)c(O)c(O)c12	MazF activator 281 (no result: PriA SSB inh)
NCC(O)COc1ccc2c(c1)OCO2 (stereo not drawn)	PriA SSB inh 46! (no result: Mtb hypoxia inh)
CCCCCSc1cc(OC)c(CCN)cc1OC	none (no result: Mtb hypoxia inh)
O=C(COC(=O)c1ccccc1O)NC1CCCc2ccccc21 (stereo not drawn)	Mtb hypoxia inh 33
COC1(C)CC2C(CC1OC(=O)c1cc([N+](=O)[O-])cc([N+](=O)[O-])c1)C2(C)C (stereo not drawn)	PriA SSB inh 74
COC(=O)c1cc(Br)ccc1-c1ccc(/C=N/n2nnnc2N)o1	MazF activator 54 (no result: PriA SSB inh, Mtb hypoxia inh)
Cc1cc(C=NNC(N)=S)c(O)c(C=NNC(N)=S)c1	PriA SSB inh 59 (no result: Vc quorum ag, MazF activator)
Cc1cc(CNC(=O)c2csc(-c3ccccc3)n2)c(C)o1	none (no result: Vc quorum ag, MazF activator, Mtb hypoxia inh)
